The list is not random: actives were taken first. Their share in the collection is about 17%.
ATXN2 expr inh: ATXN2 expression inhibition | HEK-293 ATXN2-luciferase reporter, luminescence, 24 h | Potency, µM (series often up to 57 µM), for inactives: at the highest dose activity change, negative = inhibition, hits mostly inhibitors | hit rate 0.72% among 360,000 | AID 1745845; also: % is scaled to controls: 0 for no effect and ±100 for the full control effect; nearly all actives have a fitted effect of over 55% in size
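ATXN2-luciferase reporter cells (luciferase flanked by upstream and downstream ATXN2 gene portions) were treated 24 h at 37 °C with compounds at up to 57 uM. SteadyGlo luminescence gave expression; GF-AFC fluorescence gave viability.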
DT40 TDP1 no CPT: qHTS for Inhibitors of human tyrosyl-DNA phosphodiesterase 1 (TDP1): qHTS in cells in absence of CPT | DT40 Tdp1-/- hTDP1 cells, no CPT, ATP luminescence, 48 h | Potency, µM (doses to about 46.2 µM), for the others: at the top dose activity change, negative = growth inhibition, actives largely listed as inhibitors | hit rate 15% among 420,000; also: % is scaled to controls: 0 for no effect and ±100 for the full control effect; nearly all actives have a fitted effect of over 55% in size
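Compound effects on proliferation are scored in DT40 Tdp1-/-;hTDP1 cells in the absence of CPT. ATP levels (CellTiter-Glo luminescence) are recorded after a ≥48 hr, 37 °C incubation.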
TGFb SMAD3 inh: TGF-b pathway inhibition. HepG2 CAGA-GFP TGF-b/SMAD3 reporter, GFP fluorescence, 18 h; TGF-beta stimulated, 500 pg/mL final. Potency, µM (titrated, usually from 46.1 µM), for the others: top-dose activity, negative = inhibition, actives largely listed as inhibitors. hit rate 1.2% among 410,000. AID 588855; also: % is scaled to controls: 0 for no effect and ±100 for the full control effect; nearly all actives have a fitted effect of over 65% in size
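Smad-responsive CAGA-GFP expression was quantified in HEPG2 cells exposed to compounds and 500 pg/mL final TGF-beta for 18 h at 37 degrees C; unstimulated wells defined full inhibition.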
HepG2 tox: counter-screen for TGF-b inhibitors: cytotoxicity in HepG2 cells. HepG2 CAGA-GFP viability, ATP luminescence, 18 h. Potency, µM (highest dose often 46.1 µM), for inactives: at the highest dose activity change, negative = cytotoxicity, actives largely listed as cytotoxic. hit rate 0.76% among 410,000. AID 588856
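HepG2 CAGA-GFP cells (1000/well, DMEM with 1% FBS) received compound, then TGF-beta at 500 pg/mL final, and were incubated 18 hours at 37 degrees C. Viability was read by CellTiter-Glo luminescence. Media-only wells were set as complete cell-killing and DMSO as no toxicity.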
ATXN viability: cell viability loss in ATXN counter-screen | S2 cells (HEK-293 line with an ATXN2-luciferase reporter) viability, CellTiter-Fluor protease fluorescence, 24 h | Potency, µM (titrated, usually from 56.7 µM), hits mostly cytotoxic | hit rate 0.49% among 400,000; also: nearly all actives have a fitted effect of over 40% in size
DT40 TDP1 CPT: growth inhibition of DT40 Tdp1-/-;hTDP1 cells with camptothecin (screen for TDP1 inhibitors) | Potency, µM (titrated, usually from 46.2 µM), for inactives: at the highest dose activity change, negative = growth inhibition, hits mostly inhibitors | chicken DT40 Tdp1-/-;hTDP1 cells + 20 nM CPT, ATP luminescence, 48 h | AID 686979 | hit rate 12% among 420,000; also: % is scaled to controls: 0 for no effect and ±100 for the full control effect; nearly all actives have a fitted effect of over 55% in size
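Chicken DT40 Tdp1-/- cells stably complemented with human TDP1 were seeded at 400 cells/well in medium containing 20 nM camptothecin, exposed to pin-transferred compounds, and grown at 37 °C for at least 48 hr. Viability was read as ATP luminescence.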
* hit, by the source's call; i = inactive; ? = inconclusive; / = no result shown; [ ] = remark or other dose. Calls follow the shape of the dose curve; as a rule, active = well fitted curve in the direction sought with a large enough effect; inconclusive = small, poorly fitted or top-dose-only effect, or another doubt; inactive = no such curve, though single readings can be large; an effect the other way counts as inactive or inconclusive. Potency is read from the fitted curve at half-maximal effect.

SMILES	ATXN2 expr inh	DT40 TDP1 no CPT	TGFb SMAD3 inh	HepG2 tox	ATXN viability	DT40 TDP1 CPT
CCn1c(SCC(=O)c2ccccc2)nnc1-c1cc2cc(Br)ccc2o1	-13%	9.2µM*	-1%	-3%	?	?
CCc1nn(CC(=O)NCCCN2CCc3ccccc3C2)c(=O)c2cc3sccc3n12	-12%	?	-29%	-12%	?	23µM*
Cc1cccc2cc(C#N)c(NCCCNS(=O)(=O)c3ccc(Cl)cc3)nc12	/	?	?	-126%	i	18µM*
O=C(Nc1cccc(Cl)c1)c1nc[nH]c1C(=O)NCCCNC(=O)c1[nH]cnc1C(=O)Nc1cccc(Cl)c1	1%	?	7%	-4%	i	-29%
CSc1ccccc1NC(=O)CN(C)C(=O)CCc1c[nH]c2ccccc12	10%	-25%	-1%	2%	i	?
COc1cccc(OC2(C)CCN(Cc3ccc(-c4ccccn4)cc3)C2)c1 (stereo unspecified)	-11%	?	3%	-19%	i	21µM*
COc1ccc(CNC(=O)c2ccc(SC)cc2OC)cc1	5%	-18%	-2%	-91%	i	-28%
COc1cc(C(O)c2nc(-c3ccccc3C)cs2)ccc1F (stereo unspecified)	-3%	?	-5%	-16%	i	?
CCOc1ccc(-c2cccc(NS(=O)(=O)c3cccc([N+](=O)[O-])c3)c2)nn1	/	?	-12%	0%	i	-27%
CN(C)Cc1ccccc1-c1cncnc1Nc1ccccc1	/	-10%	/	/	/	?
CCOC(=O)c1[nH]c(C)c(CCC(=O)N2CCN(c3cccc(C)c3C)CC2)c1C	-30%	18µM*	?	-2%	i	15µM*
Cc1nn(C)c(Oc2ccccc2)c1CCNC(=O)C(C)(C)C	3%	-2%	12%	-6%	i	-4%
O=C(Nc1ccccc1Cl)c1cc(C2CCCCN2C(=O)c2cccs2)on1 (stereo unspecified)	-21%	?	-5%	-43%	i	29µM*
O=C(CCCCn1c(=O)c2ccccc2n(CC(=O)Nc2cccc(F)c2)c1=O)NCc1ccccc1Cl	-3%	-13%	-1%	-1%	i	-4%
N#CCC(=O)Nc1ccc(C(=O)Nc2cccc(S(=O)(=O)N3CCCC3)c2)cc1	/	-6%	-3%	1%	i	-4%
Cc1cc(/C([O-])=C(/C(=S)Nc2ccc(F)cc2)[n+]2ccccc2)c(C)n1-c1ccc(F)cc1	8%	/	-1%	-19%	i	/
Clc1ccc2c(c1)CNc1c(ncnc1N1CCOCC1)O2	-4%	?	15%	-3%	i	?
Oc1ccc(-c2nc3ccccn3c2Nc2ccc3c(c2)OCCO3)cc1	12%	?	3%	-25%	?	?
CCOc1cc(C2Nc3ccccc3C(=O)N2Cc2ccco2)ccc1OCc1ccccc1Cl (stereo unspecified)	/	3.5µM*	?	-53%	/	10µM*
CCOC(=O)c1cccc(NC(=O)CC(c2ccc(F)cc2)N2Cc3ccccc3C2=O)c1 (stereo unspecified)	/	26µM*	-4%	-15%	/	?
c1coc(CSc2ncnc3c2oc2ccccc23)c1	57%	8.2µM*	40%	32%	i	11%
Cn1c(SCC(=O)N2CCc3ccccc32)nc2cccnc21	0%	21µM*	-10%	16%	i	16µM*
